Measured values from PubChem BioAssay AID652257 (The Scripps Research Institute Molecular Screening Center, 2013).
Out of some 370,000 compounds screened, about 4,800 (1.3%) were called active.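 Rule for the calls: active = inhibition above about 21% made by adding two undisclosed values (limit read from the data); inactive = the rest.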 Many of the other results were omitted from the sample, so actives are more common in it than they were.

biological target: Protein arginine N-methyltransferase 1 (Homo sapiens) (UniProt Q99873); experiment: human PRMT1 activity-probe blockers – biochemical, fluorescence polarization, primary screen (AID 652257); settings: recombinant PRMT1, activity-based probe fluorescence polarization; at 2.79 µM; active compounds read high
Sequence (Q99873 whole entry, looked up): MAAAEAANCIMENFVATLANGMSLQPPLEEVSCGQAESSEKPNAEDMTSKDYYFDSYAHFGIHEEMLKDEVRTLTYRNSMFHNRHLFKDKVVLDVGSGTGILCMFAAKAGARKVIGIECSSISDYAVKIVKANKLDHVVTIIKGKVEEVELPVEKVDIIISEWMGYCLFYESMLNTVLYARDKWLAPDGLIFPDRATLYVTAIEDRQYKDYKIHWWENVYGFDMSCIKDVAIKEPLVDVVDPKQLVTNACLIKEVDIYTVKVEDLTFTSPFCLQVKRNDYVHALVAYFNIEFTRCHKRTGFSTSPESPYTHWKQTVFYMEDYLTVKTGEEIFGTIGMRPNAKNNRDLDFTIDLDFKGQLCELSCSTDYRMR

Row | SMILES | inhibition
1 | Cc1cc(N2C(=O)C3CCCN3C2c2ccc(Cl)c(Cl)c2)no1 (stereo not given) | 1.57% (inactive)
2 | O=C(COC(=O)Cc1ccccc1)Nc1ccc(F)cc1 | -1.27% (inactive)
3 | COC(=O)C1=C(c2cc3ccccc3s2)C[C@@H]2CC[C@H]1N2C(=O)NCc1cccc2ccccc12 | -3.89% (inactive)
4 | CC(=O)C1(O)CCC2C3CCC4=C(Cl)C(=O)CCC4(C)C3CCC21C (stereo not given) | -3.26% (inactive)
5 | Cc1cc(C=C2C(=O)NC(=O)NC2=O)c(C)n1-c1ccncc1 | 3.52% (inactive)
6 | CO[C@H]([C@H](C)/C=C/N(C)C=O)[C@@H](C)C(=O)CC[C@H](C)[C@H](O)[C@H](C)[C@H]1OC(=O)/C=C/C(C)=C/[C@H](O)[C@H](OC)C[C@@H]2C=CC[C@@H](C[C@H](OC)[C@@]3(CO3)[C@@H](OC)C[C@@H](OC)[C@@H]1C)O2 | 1.29% (inactive)
7 | CC1CNCCN1c1ccc(Cl)cc1 (stereo not given) | -2.9% (inactive)
8 | Cc1cc(N2CCNC[C@@H]2C)ccc1N1CC[C@H](O)C1 | 49.5% (active)
9 | O=C1NC(=O)N(Cc2ccco2)C(=O)/C1=C\c1ccc(-c2ccc(F)cc2)o1 | 25% (active)
10 | O=C(O)COc1ccccc1/C=C1\C(=O)NC(=O)N(CCC2=CCCCC2)C1=O | 21.6% (active)
11 | Cc1cc(/C=C2/C(=O)NC(=O)N(Cc3ccco3)C2=O)c(C)n1-c1ccc(C(=O)O)cc1 | 42% (active)
12 | CC1C2Cn3c(nc4ccccc43)C1N(C)O2 (stereo not given) | 1% (inactive)
13 | CCOC(=O)C1(Cc2ccc(Cl)cc2)CCN(C(C)CCn2cccn2)CC1 (stereo not given) | -1.84% (inactive)
14 | COc1cc(OC)cc(C(=O)NCCN2CCC3(CC2)C(=O)NCN3c2ccccc2)c1 | 1.49% (inactive)
15 | CCOc1cccc(=NC2CCCCC2)c2c(C)[nH]c(C)c12 | 24.5% (active)
16 | Cc1ccccc1CCC[C@@H](CC1CCCCC1)CN(C)C(=O)Oc1ccccc1 | 0.94% (inactive)
17 | CCOc1ccc(-c2cc(C)[n+](CCN(CC)CC)c(-c3ccc(OCC)cc3)c2)cc1 | 4.49% (inactive)
18 | CCCOC(=O)C1C2c3ccccc3C(c3ccccc32)C1C(=O)O (stereo not given) | -2.66% (inactive)
19 | CC(=NCC1CCCO1)c1c(O)n(-c2ccccc2)c(=O)[nH]c1=O (stereo not given) | -2.12% (inactive)
20 | CC(=O)c1c(O)n(C2CCCCCC2)c(=O)[nH]c1=O | 23.2% (active)
21 | COP(=O)(Sc1ccccc1)C(Cc1ccccc1)NC(=O)OCc1ccccc1 (stereo not given) | 15.9% (inactive)
22 | c1ccc(N2Cc3ccccc3-n3nncc3C2)nc1 | -1.49% (inactive)
23 | COc1cc2nc(N3CCN(C(=O)[C@@H]4CCCO4)CC3)nc(N)c2cc1OC | -2.88% (inactive)
24 | CCOC(=O)c1c(-c2ccccc2)oc2ccc(OC(=O)N(C)C)cc12 | 2.78% (inactive)
25 | COc1ccccc1N=Nc1c(O)[nH]c(=S)[nH]c1=O | -3.43% (inactive)
26 | COc1ccccc1NC(=O)N1C[C@@H]2C[C@@H](C1)c1cccc(=O)n1C2 | 1.82% (inactive)
27 | CN1CCC(N(C)Cc2cccnc2)CC1 | 11.7% (inactive)
28 | CC(C)c1ccc(O)c(CN2CCN(c3ccccc3)CC2)c1 | -1.49% (inactive)

Row | SMILES | inhibition
29 | Cc1c(Oc2cc(NN3CCCCC3)c([N+](=O)[O-])cc2[N+](=O)[O-])cccc1[N+](=O)[O-] | 0.33% (inactive)
30 | CC(C)CN1CCN(Cc2ccccc2C(F)(F)F)CC1CCO (stereo not given) | 0.64% (inactive)
31 | CCC(C)NC1(c2ccccc2)CCCCC1 (stereo not given) | -3.67% (inactive)
32 | Brc1ccc2c(c1)CNCc1cnnn1-2 | -6.53% (inactive)
33 | O=C1NC(=O)N(c2ccccc2)C(=O)/C1=C/c1ccc([N+](=O)[O-])s1 | 30.1% (active)
34 | Fc1ccc(N2CCN(Cc3ccc4c(c3)OCO4)CC2)cc1 | -0.82% (inactive)
35 | Clc1ccc([C@@H]2CC3CCC2N3)cn1 (stereo not given in full) | -1.63% (inactive)
36 | CCN(CC)C(=O)[C@@H]1C=C2c3cccc4[nH]c(Br)c(c34)C[C@H]2N(C)C1 | 9.48% (inactive)
37 | Cc1ccc2c(c1)=C/C(=C\c1c(O)[nH]c(=O)[nH]c1=O)C(=O)N=2 | 7.2% (inactive)
38 | O=C1N=c2ccccc2=C/C1=C\c1c(O)[nH]c(=S)[nH]c1=O | 51.8% (active)
39 | COP(=O)(OC)C(NC(=O)c1ccc(C)cc1)C(Cl)(Cl)Cl (stereo not given) | 1.17% (inactive)
40 | Cc1ccc(-n2c(C)cc(/C=C3\C(=O)NC(=O)N(C)C3=O)c2C)cc1C | 2.43% (inactive)
41 | Oc1cc2c(cc1CN1CCN(c3ccccc3)CC1)OCO2 | 24.3% (active)
42 | COc1ccc2c(c1)NP(=S)(c1ccccc1)N2 (stereo not given) | 14.7% (inactive)
43 | COc1ccc(CCn2c(O)c(C=NC3CC3)c(=O)[nH]c2=O)cc1OC | 0.57% (inactive)
44 | O=C(N/N=C/c1c(O)n(C2CC2)c(=S)[nH]c1=O)c1ccccc1 | 3.82% (inactive)
45 | COc1ccc2c(c1)[C@@]13CCCCC1[C@@H](C2)NCC3 (stereo not given in full) | 0.98% (inactive)
46 | ClC(Cl)(Cl)c1ccccc1 | -1.08% (inactive)
47 | CCC(=NCCc1ccccc1)c1c(O)n(C2CCCCC2)c(=O)[nH]c1=O | -0.77% (inactive)
48 | O=S(=O)(c1ccccc1)N1CCC2CCNC2C1 (stereo not given) | -4.47% (inactive)
49 | CS(=O)(=O)N1CCC2CCNC2C1 (stereo not given) | -2.72% (inactive)
50 | CCCCC(=O)N/N=C/c1c(O)n(CCC2=CCCCC2)c(=O)[nH]c1=O | 4.46% (inactive)
51 | C=CCN1C(=O)NC(=O)/C(=C/c2ccc(OCC(=O)Nc3ccc(C)cc3)cc2)C1=O | 2.43% (inactive)
52 | CC(C(=O)Nc1ccc(Cl)cc1Cl)N1CC=C(c2ccccc2)CC1 (stereo not given) | -2.84% (inactive)
53 | COP(=O)(NS(=O)(=O)c1ccccc1)OC | -6.51% (inactive)
54 | CCOC(=O)CC(SP1(=S)OCC2(CCCCO2)C(C2CCCCO2)O1)C(=O)OCC (stereo not given) | 55.3% (active)
55 | COc1ccc(N2C(=O)/C(=C/c3ccco3)C(=O)NC2=S)cc1 | 41.9% (active)
